We go through 21 compounds from PubChem BioAssay AID1851 (National Center for Advancing Translational Sciences (NCATS), 2009).

The whole screen tested about 16,000 compounds, of which about 5,800 (36%) were called active. About 23% were inconclusive and are not listed. This is one part of the list. Unmarked numbers belong to inactive results. Calls follow the shape of the dose curve; as a rule, active = well fitted curve in the direction sought with a large enough effect; inconclusive = small, poorly fitted or top-dose-only effect, or effect the other way; inactive = no such curve, though single readings can be large or run the other way.
% is scaled to controls: 0 for no effect and ±100 for the full control effect.

The target of the assay is Cytochrome P450 2C19 (Homo sapiens) (UniProt P33261). Briefly: Cytochrome panel assay with activity outcomes. As to conditions: recombinant CYP, pro-luciferin dealkylation, luminescence, p450-cyp2c19; series mostly up to 57.1 µM.
Sequence of Cytochrome P450 2C19 (Homo sapiens) (P33261 whole entry, looked up): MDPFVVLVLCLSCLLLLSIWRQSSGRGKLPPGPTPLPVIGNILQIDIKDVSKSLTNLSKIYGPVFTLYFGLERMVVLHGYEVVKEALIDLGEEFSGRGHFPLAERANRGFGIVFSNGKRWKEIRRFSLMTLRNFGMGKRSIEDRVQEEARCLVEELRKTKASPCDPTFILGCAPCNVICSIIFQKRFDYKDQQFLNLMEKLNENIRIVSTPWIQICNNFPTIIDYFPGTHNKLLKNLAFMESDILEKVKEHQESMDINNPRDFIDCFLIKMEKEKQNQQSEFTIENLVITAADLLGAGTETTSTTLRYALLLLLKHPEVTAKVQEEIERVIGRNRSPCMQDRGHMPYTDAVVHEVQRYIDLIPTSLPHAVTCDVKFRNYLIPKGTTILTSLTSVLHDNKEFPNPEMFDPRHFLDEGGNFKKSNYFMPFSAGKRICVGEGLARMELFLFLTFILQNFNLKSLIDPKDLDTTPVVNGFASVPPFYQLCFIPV
Turning to `CCNc1ncc2nc(-c3cn(C)c4ccccc34)c(=O)n(Cc3ccc(F)cc3)c2n1`, the AC50 (usually the concentration giving half of the maximal activity seen) was “inactive”.

Regarding `COc1ccc(-c2ccc(=N)n(CCCC(=O)O)n2)cc1`, the AC50 is 0.158 µM (active).

Turning to `CC(Oc1ccc(Cl)cc1)c1ccnn1S(=O)(=O)c1ccccc1` (stereo unspecified), the half-maximal activity concentration (AC50) was 0.501 µM (active).

Consider `COc1ccc(CN(CCC#N)C(=S)NC(=O)c2ccccc2)cc1`, for which the AC50 was 7.94 µM (active).

On to `CCOc1ccc2ccccc2c1C(=O)N[C@@H]1C(=O)N2[C@@H]1SC(C)(C)[C@@H]2C(=O)O`, for which the AC50 result is “inactive”.

Turning to `CC[N+](CC)(CC)CCOc1cccc(OCC[N+](CC)(CC)CC)c1OCC[N+](CC)(CC)CC`, the activity, negative = inhibition is 33.1% [at 25.6 µM].

Regarding `Cc1ccc(S(=O)(=O)N(CC(=O)N2CCN(c3ccc(F)cc3)CC2)C2CCCCC2)cc1`, the concentration at half-maximal activity (AC50) is 2.82 µM (active).

Take `CC(=O)NCCNc1ncncc1-c1ccccc1C(F)(F)F`: the AC50 entry was “inactive”.

On to `O=C(CCN1C(=O)c2cccc3cccc(c23)C1=O)N1CCN(Cc2ccc3c(c2)OCO3)CC1`, for which the AC50 was 1.58 µM (active).

As for `CN(Cc1ccco1)c1ncncc1-c1ccc2c(c1)OCO2`, the AC50 is 0.126 µM (active).

Turning to `CN(C)Cc1ccccc1-c1ccc2ncnc(N(C)C)c2c1`, the AC50 result is “inactive”.

On to `CSc1nc(C)c(CCOC(=O)c2ccccc2)c(=O)[nH]1`, for which the AC50 is 15.8 µM (active).

On to `O=C(O)Cc1c[nH]c2ccc(O)cc12`, for which the AC50 result was “inactive”.

Turning to `COC(=O)CSc1nc(C)cc(C(F)(F)F)c1C#N`, the AC50 was 25.1 µM (active).

Turning to `Cn1c(CC(=O)Nc2ccc(Cl)c(Cl)c2)nnc1SCC(=O)N1CCN(c2ccccc2)CC1`, the AC50 is 14.1 µM (active).

Turning to `CN1CCN(c2ncc3nc(-c4cccc(C#N)c4)c(=O)n(CCC#N)c3n2)CC1`, the AC50 result was “inactive”.

Turning to `Cc1cc(C)c(NC(=O)CS(=O)CC(=O)NCCCc2ccccc2)c(C)c1` (stereo unspecified), the AC50 result was “inactive”.

Regarding `O=C(c1ccccc1)C1CN(c2ccccc2)CC1c1ccc(Cl)cc1` (stereo unspecified), the AC50 was 3.98 µM (active).

As for `COC(=O)[C@@]1(Cc2ccccc2)[C@H]2c3cc(C(=O)N4CCCC4)n(CC4CC4)c3C[C@H]2CN1C(=O)c1ccccc1`, the half-maximal activity concentration (AC50) was 3.16 µM (active).

With `O=C1C(Cc2ccccc2)C(c2ccccc2)N1c1ccccc1` (stereo unspecified), the AC50 was 1.26 µM (active).

Take `CCN1CCN(CCCNC(=O)c2cc3cc4ccc(OC)cc4nc3o2)CC1`: the AC50 result was “inactive”.
